In publication PMC4336329 (PLoS ONE, 2015):
Among all 310,000 compounds or so, about 14,000 (4.5%) showed an effect of 50% or more. Effects have a minus sign here. For the sample, strong results were picked, then their nearest neighbours and some compounds at random.

molecular target: human ether-à-go-go-related gene (hERG) potassium channel (human, UniProt Q12809); assay: primary screen, population patch clamp on CHO cells stably expressing hERG; higher = less effect of the substance
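Also: peak tail current of the secondary pulse compared with the same well before compound.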

Chain of human ether-à-go-go-related gene (hERG) potassium channel (Q12809 whole entry, looked up): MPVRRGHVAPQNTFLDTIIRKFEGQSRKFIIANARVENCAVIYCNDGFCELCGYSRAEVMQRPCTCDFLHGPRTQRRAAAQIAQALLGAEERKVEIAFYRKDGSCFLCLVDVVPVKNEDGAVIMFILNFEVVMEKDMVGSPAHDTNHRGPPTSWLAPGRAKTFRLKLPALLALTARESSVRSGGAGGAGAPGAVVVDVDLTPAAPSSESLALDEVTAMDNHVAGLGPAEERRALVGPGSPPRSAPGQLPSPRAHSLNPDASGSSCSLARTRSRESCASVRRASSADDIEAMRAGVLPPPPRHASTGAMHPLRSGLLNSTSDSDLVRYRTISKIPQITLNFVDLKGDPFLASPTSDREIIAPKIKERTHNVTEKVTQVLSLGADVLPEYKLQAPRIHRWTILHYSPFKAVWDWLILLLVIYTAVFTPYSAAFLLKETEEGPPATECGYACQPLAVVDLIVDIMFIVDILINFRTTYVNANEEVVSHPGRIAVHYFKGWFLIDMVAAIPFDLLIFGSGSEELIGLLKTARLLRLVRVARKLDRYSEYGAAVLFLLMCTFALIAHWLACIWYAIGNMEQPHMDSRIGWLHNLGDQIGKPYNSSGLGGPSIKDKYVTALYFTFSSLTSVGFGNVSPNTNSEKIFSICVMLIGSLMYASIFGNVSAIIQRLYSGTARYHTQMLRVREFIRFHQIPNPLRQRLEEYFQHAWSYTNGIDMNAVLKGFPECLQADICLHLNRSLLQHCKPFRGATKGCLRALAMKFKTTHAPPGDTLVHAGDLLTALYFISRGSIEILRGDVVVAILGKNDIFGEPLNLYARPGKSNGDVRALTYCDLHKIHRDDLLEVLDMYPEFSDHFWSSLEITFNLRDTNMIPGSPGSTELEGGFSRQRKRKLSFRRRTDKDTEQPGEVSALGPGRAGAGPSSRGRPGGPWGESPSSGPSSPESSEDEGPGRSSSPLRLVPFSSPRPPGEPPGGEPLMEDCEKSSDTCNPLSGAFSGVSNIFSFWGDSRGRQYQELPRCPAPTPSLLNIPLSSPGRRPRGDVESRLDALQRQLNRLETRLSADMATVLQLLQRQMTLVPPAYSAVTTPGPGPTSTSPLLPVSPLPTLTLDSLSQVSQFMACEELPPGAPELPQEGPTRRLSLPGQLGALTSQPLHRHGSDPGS

| Compound | hERG current change (%, negative = inhibition) at 10uM |
| --- | --- |
| Cc1ccc(S(=O)(=O)NCCCCCC(=O)Nc2cccc(C)c2)cc1 | -39.2% |
| Cc1ccc(/C=C2\SC(=S)N(CCC(=O)NNS(=O)(=O)c3ccc(C)cc3)C2=O)cc1 | 28.8% |
| Cn1c(=O)c2c(nc(NCc3ccc4c(c3)OCO4)n2Cc2ccc(F)cc2)n(C)c1=O | -5.77% |
| COc1cc(OC)c(C2=NOC(C(=O)N3CCN(C(=O)c4ccco4)CC3)C2)cc1Cl (centres unmarked) | -35.3% |
| Cc1cccc(C2c3[nH]c4ccccc4c3CCN2C(=O)c2ocnc2C)n1 (centres unmarked) | -10.5% |
| CCN(CC(=O)Nc1ccccc1OC)C(=O)c1ccccc1Sc1ccccc1C#N | 8.48% |
| C[C@]12CC[C@H]3[C@@H](CC[C@]4(O)C[C@@H](O)CC[C@]34C=O)[C@@]1(O)CC[C@@H]2C1=CC(=O)OC1 | 14% |
| Cc1ccc(NC(=O)C2CC2c2ccccc2)cc1 (centres unmarked) | 2.96% |
| CCCOC(=O)c1ccc(NC(=O)c2cc(OC)c(OC)c(OC)c2Br)cc1 | 8.82% |
| O=C(NCC(O)c1ccc([N+](=O)[O-])cc1)C(c1ccccc1)c1ccccc1 (centres unmarked) | -46.2% |
| COc1ccccc1N(CC(=O)NC1CCCC1)C(=O)CCC(=O)Nc1ccccn1 | 6.68% |
| CCN(C(=O)c1cc2c(=O)[nH]c3ccc(C)cc3c2s1)c1cccc(C)c1 | -0.235% |
| CCN1CCC(CNCc2cn(-c3ccc(OC)cc3)nc2-c2ccccc2Cl)C1 (centres unmarked) | -9.43% |
| CCCCN(C)C(=O)c1nc2ccccn2c1CN1CCN(c2ccccn2)CC1 | -7.16% |
| COc1ccc(S(=O)(=O)Cc2ccc(C(=O)N3CCN(c4cccc(C)c4C)CC3)o2)cc1 | -30.6% |
| CCSC1=NCCN1C(=O)c1c(-c2ccccc2Cl)noc1C | -20.6% |
| CCN(CC)C(=O)CSc1nc2cc(OC)c(OC)cc2c(=O)n1Cc1ccc(Cl)cc1 | -77% |
| Cc1ccc(CSCC(=O)N(C)CC(=O)Nc2ccccc2C(F)(F)F)cc1 | -0.53% |
| Fc1ccc(-[n+]2nc(Nc3ccccc3)sc2-c2c(Cl)cccc2Cl)cc1.[Cl-] | -64% |
| COc1ccc(-c2cnnc(N/N=C/c3ccc(O)c(O)c3)n2)cc1 | 2.82% |
| Cc1ccccc1NC(=O)c1cnn(-c2ccccc2)c1NC(=O)c1ccco1 | 0.329% |

| Compound | hERG current change (%, negative = inhibition) at 10uM |
| --- | --- |
| Cc1ccc(SCC(=O)NCCc2ccc(F)cc2)cc1 | -0.26% |
| CCN(CC)CCN(C(=O)c1ccc(N2C(=O)CCC2=O)cc1)c1nc2cc3c(cc2s1)OCCO3.Cl | -27.6% |
| CCOC(=O)C1(CCCc2ccccc2)CCN(C2CCC2)CC1 | -74.8% |
| CC(=O)c1cccc(OCC(=O)N(C)CC(=O)Nc2ccc(F)cc2)c1 | -8.68% |
| CCCCn1c(N)c(N(CC)C(=O)c2cccc(OCc3ccccc3)c2)c(=O)[nH]c1=O | -9.67% |
| Cc1cccc(NC(=S)N(CCCN2CCOCC2)C(C)c2cc3ccccc3o2)c1C (centres unmarked) | -20.9% |
| CC(C)(C)S(=O)(=O)c1ccc(S(=O)(=O)C(C)(C)C)s1 | 22.8% |
| CCN1CCN(C(=O)c2ccc(CS(=O)Cc3ccc(C)cc3)o2)CC1 (centres unmarked) | 11% |
| Cc1nc2ccccc2c(=O)n1-c1ccc(Cl)cc1[N+](=O)[O-] | 10.1% |
| COc1ccccc1C(=O)N(Cc1ccccc1)c1ccc(C)cc1 | -2.96% |
| Cc1cc2cc(CN(Cc3ccc4c(c3)OCO4)C(=O)c3ccco3)c(=O)[nH]c2cc1C | -25% |
| CCCCCN(C(=O)CCC(=O)OC(C)C(=O)NC1CCCCC1)c1c(N)n(CCCC)c(=O)[nH]c1=O (centres unmarked) | 16.1% |
| N#Cc1ncc(-c2ccc3c(c2)OCCOCCOCCOCCOCCO3)nc1C#N | -75.3% |
| C=C1C[C@H]2[C@@H]3C=C(C)C4=CC(=O)CC[C@]4(C)[C@H]3CC[C@]2(C)[C@@]1(OC(C)=O)C(C)=O | -21.2% |
| Cc1ccccc1Nc1nc(NCc2ccco2)c2ccccc2n1.Cl | -63.6% |
| CC(C)(C)CC(=O)Nc1nnc(SCC(=O)NC2CCCCC2)s1 | -36.5% |
| COc1cccc(NC(=O)COC(=O)c2ccccc2F)c1 | 13.8% |
| CCOc1ccc(NC(=O)CN(C)C(=O)CC(NC(=O)c2ccccc2)c2ccccc2)cc1OCC (centres unmarked) | -51.9% |
| COc1ccc2c(c1)c(CC(=O)O)c(C)n2C(=O)c1ccc(Cl)cc1 | 6.45% |
| COc1c(O)c(=O)n2c3ccccc3c3ccnc1c32 | 7.51% |
| CN(C(=O)CSc1nnc(-c2ccccc2)o1)c1c(N)n(Cc2ccccc2)c(=O)[nH]c1=O | 12% |

| Compound | hERG current change (%, negative = inhibition) at 10uM |
| --- | --- |
| COc1ccc(CN2CCN(c3ccccc3F)CC2)cc1O | -66.5% |
| COc1ccccc1Nc1nc(N)nc(CN2CCCCC2)n1 | -54.9% |
| CC1(C)CC(=O)C2=C(C1)N(CCN1CCOCC1)C1=C(C(=O)CC(C)(C)C1)C2c1ccc(Cl)cc1 | -34.1% |
| CN(C)C(CNC(C(=O)Nc1ccc([N+](=O)[O-])cc1Br)c1ccccc1)c1ccccc1 (centres unmarked) | -66.5% |
| Cc1cc(C)nc(/N=C(\N)Nc2ccc(C(C)C)cc2)n1 | -67.5% |
| O=C1CCCC(O)=C1N=Nc1ccc(S(=O)(=O)N2CCOCC2)cc1 | 2.06% |
| COc1ccc2cc(C(c3nnnn3C3CCCCC3)N3CCCCCC3)c3nnnn3c2c1 (centres unmarked) | 4.6% |
| Cc1ccc(S(=O)(=O)N2CCCc3ccccc32)cc1C | 0.165% |
| O=C(CN1CCCCC1)NNc1nc(-c2ccccc2)c2cc(Cl)ccc2n1 | -58% |
| Cc1ccc(OCCOCCN2CCCCC2)c([N+](=O)[O-])c1.O=C(O)C(=O)O | -37.5% |
| Cc1ccc(-c2nnc(N3CCN(C(=O)Cn4c(=O)n(C)c5ccccc54)CC3)c3ccccc23)cc1 | -28.7% |
| CN(C)c1ccc(/C=N/NC(=O)C2CC2c2ccccc2)cc1 (centres unmarked) | -74.9% |
| O=C(Nc1cccnc1Cl)c1cc(-c2ccccc2O)on1 | -5.16% |
| O=C(CCCN1C(=O)/C(=C/c2ccccc2)SC1=S)NCCCn1ccnc1 | -59.9% |
| O=C(Nc1ccc(F)c(Cl)c1)C1CCCC1 | 25.2% |
| CC1CCCCC1NC(=O)CCN1C(=O)C2C3C=CC(C3)C2C1=O (centres unmarked) | 13% |
| Cc1c2c(nc3ccccc13)CC(C)(C)CC2=O.Cl | 0.994% |
| Cc1ccccc1CN1C2=NCCN2c2ccccc21.Cl | -53.7% |
| Cn1c(=O)c2c(SCC(N)=O)nc(CC(C)(C)C)nc2n(C)c1=O | -10.5% |
| COc1ccc(CC2(CO)CCN(Cc3nc(C(C)C)cs3)CC2)cc1 | -48.4% |
| CCCNC(=O)N1[C@H]2CC[C@@H]1C(C(=O)OC)=C(c1ccc(OC(F)(F)F)cc1)C2 | -27.4% |

| Compound | hERG current change (%, negative = inhibition) at 10uM |
| --- | --- |
| NC(=O)C1CCN(C2=C(NS(=O)(=O)c3ccc(Br)cc3)C(=O)c3ccccc3C2=O)CC1 | -72.1% |
| CCN(CC)CCCNc1nc2cc(OC)c(OC)cc2c2nc(-c3cccnc3)nn12 | -2.29% |
| O=C1NC(=S)N(c2ccc(Cl)cc2)C(=O)/C1=C/N1CCN(C(=O)c2ccco2)CC1 | 7.25% |
| O=C1N(Cc2cccnc2)C[C@@H]2C[C@@H](c3cccc(OCc4ccccc4)c3)N3CCC[C@@]123 | -63.6% |
| COc1ccc(OCC(=O)c2c(O)c3ccccc3oc2=O)cc1 | -12.4% |
| CCCCC(=O)N1CCN(c2nc3ccc(OCC)cc3s2)CC1 | -35.5% |
| Cc1ccc(S(=O)(=O)N(C)C)cc1NC(=O)C1CCCCC1 | -1.12% |
| Cc1ccc(CN2Cc3cccc4c3[C@@H](CC2=O)[C@H](O)[C@H](O)C4)cc1 | 19.6% |
| O=C(O)C(=O)O.OCC1CCCCN1CC(O)COC(c1ccc(F)cc1)c1ccc(F)cc1 (centres unmarked) | -71% |
| O=C(CN1CCCC1)Nc1c(C(=O)C2CC2)oc2ccccc12 | -9.92% |
| CCOC(=O)c1sc(S(C)(=O)=O)c2c1CCc1conc1-2 | 8.59% |
| COc1ccc(CC(=O)NCC2CCCN(Cc3ccc(SC)cc3)C2)cc1 (centres unmarked) | -67.5% |
| CCOC(=O)C1CCCN(Cc2nc3ccc([N+](=O)[O-])cc3c(=O)n2-c2ccc(OC)cc2OC)C1 (centres unmarked) | -28.9% |
| CC(=O)Nc1ccc(S(=O)(=O)Nc2ccc3c(c2)OCO3)cc1 | 17.2% |
| COc1ccccc1C1CC(c2cccc(NS(C)(=O)=O)c2)=NN1S(=O)(=O)c1ccccc1 (centres unmarked) | 3.08% |
| S=C(NC1CCCC1)N1CCN(c2ccc(Cl)cc2)CC1 | -13.6% |
| COc1ccc(N2CCN(C(=O)c3cc(=O)c4cc(C)ccc4o3)CC2)cc1 | -38.1% |
| CC(OC(=O)CC1CC2CCC1C2)C(=O)Nc1ccc(C(N)=O)cc1 (centres unmarked) | -16% |
| CC(C)CC(C(=O)OCC(=O)c1c(N)n(C)c(=O)n(C)c1=O)N1C(=O)c2ccccc2C1=O (centres unmarked) | -27% |
| CNCc1cc2ccc(C)cc2[nH]c1=O | -33.1% |
